# Reference: PMC7862700, “An all-to-all approach to the identification of sequence-specific readers for epigenetic DNA modifications on cytosine”
# Tests used:
# Test in all cases: DAPPL (digital affinity profiling via proximity ligation, sequencing); 10 mM Tris-HCl pH 7.5, 50 mM NaCl, 1 mM DTT, 4% glycerol, room temperature, 30 min; GST-TFs on glutathione beads, 16-mer random dsDNA library, 0.1% formaldehyde crosslink after washing; high values mean tight binding
# FEV = biological target: T1, FEV (Homo sapiens, UniProt Q99581 1-238); details: protein: recombinant; tags: N-terminal GST; dsDNA, one strand shown
# T1 sequence: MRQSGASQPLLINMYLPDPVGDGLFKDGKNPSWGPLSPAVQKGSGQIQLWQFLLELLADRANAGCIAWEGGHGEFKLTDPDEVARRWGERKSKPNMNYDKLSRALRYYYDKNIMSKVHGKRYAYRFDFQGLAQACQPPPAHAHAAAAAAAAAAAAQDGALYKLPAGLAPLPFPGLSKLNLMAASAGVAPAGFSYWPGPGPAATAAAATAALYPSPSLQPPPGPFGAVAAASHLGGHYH
# Procedure, shortened: (§1)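 Beads coated with glutathione captured GST-fused human transcription factors that had been expressed in yeast, and the factors were then given DNA barcodes and pooled with a tag-only sample. The pools were incubated with 200 nmole of a random double-stranded 16-mer DNA library in Tris/NaCl/DTT/glycerol buffer for 30 min at room temperature, washed, crosslinked with 0.1% formaldehyde and proximity-ligated with BsaI/T4 ligase at 37 °C for 1 h. PCR amplification and Illumina NextSeq500 sequencing came last. Binding signal is each hexamer's read frequency for a factor divided by its frequency for the tag-only sample.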
# ETV5 = ETV5 (Homo sapiens, UniProt P41161 1-510); details: protein: recombinant; tags: N-terminal GST; dsDNA, one strand shown
# Procedure, shortened: as §1
# HSF1 = HSF1 (Homo sapiens, UniProt Q00613 1-529); details: protein: recombinant; tags: N-terminal GST; chain copies: 3; dsDNA, one strand shown
# Procedure, shortened: as §1
# SPIC = biological target: T2, SPIC (Homo sapiens, UniProt Q8N5J4 1-248); details: protein: recombinant; tags: N-terminal GST; dsDNA, one strand shown
# T2 sequence: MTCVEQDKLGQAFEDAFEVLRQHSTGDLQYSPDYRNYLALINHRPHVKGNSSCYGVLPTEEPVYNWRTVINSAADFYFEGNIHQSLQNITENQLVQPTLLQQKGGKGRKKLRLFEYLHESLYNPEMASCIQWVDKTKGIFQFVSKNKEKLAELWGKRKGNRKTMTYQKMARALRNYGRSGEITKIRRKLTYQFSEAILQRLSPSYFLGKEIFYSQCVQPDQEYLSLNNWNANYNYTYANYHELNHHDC
# Procedure, shortened: as §1
# ELF4 = ELF4 (Homo sapiens, UniProt Q99607 1-663); details: protein: recombinant; tags: N-terminal GST; dsDNA, one strand shown
# Procedure, shortened: as §1
# ELK4 = biological target: T3, ELK4 (Homo sapiens, UniProt P28324-2 1-405); details: protein: recombinant; tags: N-terminal GST; dsDNA, one strand shown
# T3 sequence: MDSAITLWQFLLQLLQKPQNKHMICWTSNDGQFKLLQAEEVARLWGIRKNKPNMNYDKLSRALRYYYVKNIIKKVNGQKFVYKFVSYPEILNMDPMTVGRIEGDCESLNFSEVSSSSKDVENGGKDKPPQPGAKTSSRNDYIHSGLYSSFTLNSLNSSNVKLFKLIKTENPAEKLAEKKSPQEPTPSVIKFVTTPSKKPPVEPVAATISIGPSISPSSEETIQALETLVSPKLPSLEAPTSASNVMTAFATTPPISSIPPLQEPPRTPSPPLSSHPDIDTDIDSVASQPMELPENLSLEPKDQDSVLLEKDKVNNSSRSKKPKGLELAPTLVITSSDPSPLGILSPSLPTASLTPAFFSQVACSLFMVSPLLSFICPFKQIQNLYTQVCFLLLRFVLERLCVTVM
# Procedure, shortened: as §1
# ETV2 = biological target: T4, ETV2 (Homo sapiens, UniProt O00321 1-342); details: protein: recombinant; tags: N-terminal GST; dsDNA, one strand shown
# T4 sequence: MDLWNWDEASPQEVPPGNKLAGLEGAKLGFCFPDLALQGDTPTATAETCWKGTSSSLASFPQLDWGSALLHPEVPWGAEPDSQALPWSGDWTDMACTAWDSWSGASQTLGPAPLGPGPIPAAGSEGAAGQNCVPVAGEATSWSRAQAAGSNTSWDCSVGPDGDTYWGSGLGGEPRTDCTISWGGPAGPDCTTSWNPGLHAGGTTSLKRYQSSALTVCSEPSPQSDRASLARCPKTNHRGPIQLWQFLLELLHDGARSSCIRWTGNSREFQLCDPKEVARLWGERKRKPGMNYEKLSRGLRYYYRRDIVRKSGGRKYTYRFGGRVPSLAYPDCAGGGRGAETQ
# Procedure, shortened: as §1
# ELF3 = biological target: T5, ELF3 (Homo sapiens, UniProt P78545 1-371); details: protein: recombinant; tags: N-terminal GST; dsDNA, one strand shown
# T5 sequence: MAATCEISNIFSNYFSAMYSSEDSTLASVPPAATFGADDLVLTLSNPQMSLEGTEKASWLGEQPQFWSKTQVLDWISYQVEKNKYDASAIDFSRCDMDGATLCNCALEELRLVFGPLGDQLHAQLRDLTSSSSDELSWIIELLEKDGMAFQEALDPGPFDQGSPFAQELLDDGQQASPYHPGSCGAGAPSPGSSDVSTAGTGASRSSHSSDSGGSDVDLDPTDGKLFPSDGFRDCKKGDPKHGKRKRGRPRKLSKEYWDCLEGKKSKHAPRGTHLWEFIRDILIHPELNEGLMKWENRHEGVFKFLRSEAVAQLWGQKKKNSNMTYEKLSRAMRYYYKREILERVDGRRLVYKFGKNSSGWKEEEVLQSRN
# Procedure, shortened: as §1
# CRX = CRX (Homo sapiens, UniProt O43186 1-299); details: protein: recombinant; tags: N-terminal GST; dsDNA, one strand shown
# Procedure, shortened: as §1
# ETV1 = ETV1 (Homo sapiens, UniProt P50549 1-477); details: protein: recombinant; tags: N-terminal GST; dsDNA, one strand shown
# Procedure, shortened: as §1
# ERF = biological target: T6, ERF (Homo sapiens, UniProt P50548 1-548); details: protein: recombinant; tags: N-terminal GST; dsDNA, one strand shown
# T6 sequence: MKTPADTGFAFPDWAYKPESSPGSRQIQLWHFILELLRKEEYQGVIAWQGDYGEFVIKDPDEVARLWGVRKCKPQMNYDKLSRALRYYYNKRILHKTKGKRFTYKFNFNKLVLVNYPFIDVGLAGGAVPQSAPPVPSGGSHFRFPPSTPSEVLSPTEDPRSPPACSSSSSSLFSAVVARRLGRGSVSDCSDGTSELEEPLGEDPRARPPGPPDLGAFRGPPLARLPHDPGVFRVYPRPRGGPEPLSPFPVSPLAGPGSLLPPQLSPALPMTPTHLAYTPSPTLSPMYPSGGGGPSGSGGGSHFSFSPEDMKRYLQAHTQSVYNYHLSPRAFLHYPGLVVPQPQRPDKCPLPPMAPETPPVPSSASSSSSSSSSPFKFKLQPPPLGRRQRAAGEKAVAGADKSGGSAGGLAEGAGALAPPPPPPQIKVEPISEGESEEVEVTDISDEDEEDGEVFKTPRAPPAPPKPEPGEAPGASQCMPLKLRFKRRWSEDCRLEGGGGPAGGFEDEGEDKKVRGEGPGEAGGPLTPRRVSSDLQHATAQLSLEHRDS
# Procedure, shortened: as §1
# ETV3L = biological target: T7, ETV3L (Homo sapiens, UniProt Q6ZN32 1-361); details: protein: recombinant; tags: N-terminal GST; dsDNA, one strand shown
# T7 sequence: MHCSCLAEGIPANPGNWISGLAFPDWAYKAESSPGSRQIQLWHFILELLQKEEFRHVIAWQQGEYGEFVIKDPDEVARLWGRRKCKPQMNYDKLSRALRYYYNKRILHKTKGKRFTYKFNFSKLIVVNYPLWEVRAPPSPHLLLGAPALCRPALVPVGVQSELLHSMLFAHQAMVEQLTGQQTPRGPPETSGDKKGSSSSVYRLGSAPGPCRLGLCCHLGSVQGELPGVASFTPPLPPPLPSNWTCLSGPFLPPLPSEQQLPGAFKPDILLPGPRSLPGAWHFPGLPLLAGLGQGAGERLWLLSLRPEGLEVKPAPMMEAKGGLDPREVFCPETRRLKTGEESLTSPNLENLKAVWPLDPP
# Procedure, shortened: as §1
# ETS2 = biological target: T8, ETS2 (Homo sapiens, UniProt P15036 1-469); details: protein: recombinant; tags: N-terminal GST; dsDNA, one strand shown
# T8 sequence: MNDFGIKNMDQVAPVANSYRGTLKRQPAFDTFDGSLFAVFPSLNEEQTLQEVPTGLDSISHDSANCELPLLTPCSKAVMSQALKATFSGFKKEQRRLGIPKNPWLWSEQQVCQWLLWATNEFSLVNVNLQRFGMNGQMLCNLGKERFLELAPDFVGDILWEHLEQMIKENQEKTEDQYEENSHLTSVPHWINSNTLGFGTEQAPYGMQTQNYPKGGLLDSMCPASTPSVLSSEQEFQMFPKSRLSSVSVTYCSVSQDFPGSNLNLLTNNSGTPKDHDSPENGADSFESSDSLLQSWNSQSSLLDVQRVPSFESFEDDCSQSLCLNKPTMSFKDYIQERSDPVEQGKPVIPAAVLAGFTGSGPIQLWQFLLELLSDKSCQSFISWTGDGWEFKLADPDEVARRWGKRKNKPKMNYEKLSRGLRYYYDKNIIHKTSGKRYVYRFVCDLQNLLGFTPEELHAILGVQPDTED
# Procedure, shortened: as §1
# SPDEF = biological target: T9, SPDEF (Homo sapiens, UniProt O95238 1-335); details: protein: recombinant; tags: N-terminal GST; dsDNA, one strand shown
# T9 sequence: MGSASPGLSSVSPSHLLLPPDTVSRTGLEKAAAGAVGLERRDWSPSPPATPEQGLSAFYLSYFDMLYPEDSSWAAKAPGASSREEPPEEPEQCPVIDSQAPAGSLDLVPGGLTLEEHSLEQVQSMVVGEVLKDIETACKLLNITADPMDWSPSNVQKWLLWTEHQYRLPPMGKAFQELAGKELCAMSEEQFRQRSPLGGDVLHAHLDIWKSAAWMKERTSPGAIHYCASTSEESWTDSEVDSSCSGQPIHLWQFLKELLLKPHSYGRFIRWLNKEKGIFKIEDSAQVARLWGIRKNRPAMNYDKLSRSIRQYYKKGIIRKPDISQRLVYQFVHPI
# Procedure, shortened: as §1
# ETV7 = biological target: T10, ETV7 (Homo sapiens, UniProt Q9Y603 1-341); details: protein: recombinant; tags: N-terminal GST; dsDNA, one strand shown
# T10 sequence: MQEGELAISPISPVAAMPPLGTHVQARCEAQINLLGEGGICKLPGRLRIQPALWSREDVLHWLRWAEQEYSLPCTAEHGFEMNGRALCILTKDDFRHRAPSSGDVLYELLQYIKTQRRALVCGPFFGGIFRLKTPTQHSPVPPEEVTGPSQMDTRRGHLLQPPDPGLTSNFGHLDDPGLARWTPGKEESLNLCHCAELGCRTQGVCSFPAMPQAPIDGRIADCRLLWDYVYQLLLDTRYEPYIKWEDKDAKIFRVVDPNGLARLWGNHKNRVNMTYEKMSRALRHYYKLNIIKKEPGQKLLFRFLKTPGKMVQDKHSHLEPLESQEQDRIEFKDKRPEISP
# Procedure, shortened: as §1
# ELF5 = biological target: T11, ELF5 (Homo sapiens, UniProt Q9UKW6-2 1-255); details: protein: recombinant; tags: N-terminal GST; dsDNA, one strand shown
# T11 sequence: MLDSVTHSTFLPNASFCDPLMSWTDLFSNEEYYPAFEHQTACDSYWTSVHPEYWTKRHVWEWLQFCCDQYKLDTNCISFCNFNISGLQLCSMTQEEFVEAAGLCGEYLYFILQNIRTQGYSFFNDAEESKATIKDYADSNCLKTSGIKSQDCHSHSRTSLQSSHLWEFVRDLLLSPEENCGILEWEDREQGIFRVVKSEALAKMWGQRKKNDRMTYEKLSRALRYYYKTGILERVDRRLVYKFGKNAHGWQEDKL
# Procedure, shortened: as §1
# ETV3 = biological target: T12, ETV3 (Homo sapiens, UniProt P41162-2 1-143); details: protein: recombinant; tags: N-terminal GST; dsDNA, one strand shown
# T12 sequence: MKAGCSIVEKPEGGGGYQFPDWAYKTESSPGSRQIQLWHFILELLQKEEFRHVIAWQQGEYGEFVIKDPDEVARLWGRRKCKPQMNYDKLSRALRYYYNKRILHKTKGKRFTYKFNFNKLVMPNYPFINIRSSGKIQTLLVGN
# Procedure, shortened: as §1
# ETV6 = ETV6 (Homo sapiens, UniProt P41212 1-452); details: protein: recombinant; tags: N-terminal GST; dsDNA, one strand shown
# Procedure, shortened: as §1
# ETV1, sequence (P50549 whole entry): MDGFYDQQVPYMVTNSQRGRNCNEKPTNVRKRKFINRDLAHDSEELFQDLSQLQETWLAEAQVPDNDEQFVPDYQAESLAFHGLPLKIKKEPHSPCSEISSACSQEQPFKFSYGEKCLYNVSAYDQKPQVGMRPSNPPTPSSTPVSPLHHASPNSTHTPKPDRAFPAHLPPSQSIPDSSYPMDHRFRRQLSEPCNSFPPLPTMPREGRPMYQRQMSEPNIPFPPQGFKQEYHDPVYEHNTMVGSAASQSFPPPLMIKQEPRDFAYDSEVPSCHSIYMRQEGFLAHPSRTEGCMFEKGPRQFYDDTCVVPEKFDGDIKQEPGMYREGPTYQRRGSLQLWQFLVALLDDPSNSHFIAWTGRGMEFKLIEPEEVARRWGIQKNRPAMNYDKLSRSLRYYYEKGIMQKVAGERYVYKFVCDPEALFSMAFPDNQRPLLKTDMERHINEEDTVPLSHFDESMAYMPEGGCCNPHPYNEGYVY
# ETV5, sequence (P41161 whole entry): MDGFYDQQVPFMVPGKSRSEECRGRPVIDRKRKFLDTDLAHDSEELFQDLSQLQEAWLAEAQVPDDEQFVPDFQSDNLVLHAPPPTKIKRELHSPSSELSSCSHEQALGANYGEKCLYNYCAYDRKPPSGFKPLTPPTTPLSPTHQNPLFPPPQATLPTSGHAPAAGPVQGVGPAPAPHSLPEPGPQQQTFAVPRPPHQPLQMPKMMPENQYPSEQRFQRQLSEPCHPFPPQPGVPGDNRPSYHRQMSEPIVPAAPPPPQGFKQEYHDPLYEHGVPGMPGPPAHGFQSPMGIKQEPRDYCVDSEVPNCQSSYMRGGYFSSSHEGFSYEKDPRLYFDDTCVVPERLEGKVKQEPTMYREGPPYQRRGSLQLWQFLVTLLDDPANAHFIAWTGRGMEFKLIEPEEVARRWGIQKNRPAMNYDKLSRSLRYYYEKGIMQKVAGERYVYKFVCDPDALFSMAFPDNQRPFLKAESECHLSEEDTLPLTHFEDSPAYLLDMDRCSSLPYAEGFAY
# CRX, sequence (O43186 whole entry): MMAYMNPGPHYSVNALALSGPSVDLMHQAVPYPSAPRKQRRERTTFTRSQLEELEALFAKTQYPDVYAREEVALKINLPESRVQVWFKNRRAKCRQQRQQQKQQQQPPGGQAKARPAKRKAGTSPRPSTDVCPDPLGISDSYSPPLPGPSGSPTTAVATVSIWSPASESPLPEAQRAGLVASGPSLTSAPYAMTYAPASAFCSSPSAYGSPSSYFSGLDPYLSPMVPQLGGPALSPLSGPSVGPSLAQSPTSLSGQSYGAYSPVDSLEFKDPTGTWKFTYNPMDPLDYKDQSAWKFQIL
# ETV6, sequence (P41212 whole entry): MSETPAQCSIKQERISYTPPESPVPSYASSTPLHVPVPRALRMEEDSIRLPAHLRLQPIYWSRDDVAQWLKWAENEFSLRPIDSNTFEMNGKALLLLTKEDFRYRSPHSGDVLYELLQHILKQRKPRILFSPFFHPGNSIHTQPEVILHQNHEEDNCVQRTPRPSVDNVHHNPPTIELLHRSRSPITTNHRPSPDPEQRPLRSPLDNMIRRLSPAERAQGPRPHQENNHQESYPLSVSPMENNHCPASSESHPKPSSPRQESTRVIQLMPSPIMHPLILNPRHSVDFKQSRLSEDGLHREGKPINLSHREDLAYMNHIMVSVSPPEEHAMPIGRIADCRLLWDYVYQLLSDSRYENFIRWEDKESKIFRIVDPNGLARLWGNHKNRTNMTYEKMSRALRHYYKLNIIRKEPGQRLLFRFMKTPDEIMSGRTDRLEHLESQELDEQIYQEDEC
# HSF1, sequence (Q00613 whole entry): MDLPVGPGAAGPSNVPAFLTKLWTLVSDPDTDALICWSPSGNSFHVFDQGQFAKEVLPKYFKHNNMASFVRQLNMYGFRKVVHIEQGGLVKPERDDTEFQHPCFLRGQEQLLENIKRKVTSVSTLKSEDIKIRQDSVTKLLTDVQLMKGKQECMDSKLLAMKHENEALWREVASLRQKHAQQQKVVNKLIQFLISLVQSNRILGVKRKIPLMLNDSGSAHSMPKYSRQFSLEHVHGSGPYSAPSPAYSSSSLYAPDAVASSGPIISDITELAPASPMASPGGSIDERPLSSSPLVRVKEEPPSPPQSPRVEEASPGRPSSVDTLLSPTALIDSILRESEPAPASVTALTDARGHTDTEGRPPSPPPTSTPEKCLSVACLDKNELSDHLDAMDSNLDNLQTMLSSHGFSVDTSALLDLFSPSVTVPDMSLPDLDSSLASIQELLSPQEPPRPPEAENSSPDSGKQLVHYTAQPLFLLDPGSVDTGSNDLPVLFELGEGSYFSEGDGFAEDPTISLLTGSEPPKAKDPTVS
# ELF4, sequence (Q99607 whole entry): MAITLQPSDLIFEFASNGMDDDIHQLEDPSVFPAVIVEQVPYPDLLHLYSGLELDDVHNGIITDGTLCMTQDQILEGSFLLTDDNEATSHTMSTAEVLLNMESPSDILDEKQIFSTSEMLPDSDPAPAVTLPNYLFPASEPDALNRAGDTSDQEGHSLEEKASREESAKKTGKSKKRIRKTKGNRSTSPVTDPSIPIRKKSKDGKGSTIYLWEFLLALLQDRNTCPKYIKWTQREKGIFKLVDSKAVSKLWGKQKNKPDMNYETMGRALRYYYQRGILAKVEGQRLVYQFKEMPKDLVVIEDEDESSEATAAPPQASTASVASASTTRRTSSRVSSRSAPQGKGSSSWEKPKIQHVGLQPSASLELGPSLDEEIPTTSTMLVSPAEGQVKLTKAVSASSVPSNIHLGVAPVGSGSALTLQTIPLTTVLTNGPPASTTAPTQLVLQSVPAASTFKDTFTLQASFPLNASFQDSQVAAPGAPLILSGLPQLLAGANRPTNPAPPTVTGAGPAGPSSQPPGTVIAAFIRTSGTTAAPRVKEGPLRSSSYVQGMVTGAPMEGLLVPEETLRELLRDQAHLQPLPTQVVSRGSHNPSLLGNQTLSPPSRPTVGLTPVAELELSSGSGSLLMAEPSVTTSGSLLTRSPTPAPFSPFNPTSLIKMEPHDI
sequence,measurement,setting,value
AAATTC,binding signal,FEV,"1.26 fold enrichment (6-mer frequency, TF over GST control)"
same,binding signal,ETV5,"1.38 fold enrichment (6-mer frequency, TF over GST control)"
same,binding signal,HSF1,"1.95 fold enrichment (6-mer frequency, TF over GST control)"
same,binding signal,SPIC,"1.34 fold enrichment (6-mer frequency, TF over GST control)"
same,binding signal,ELF4,"1.32 fold enrichment (6-mer frequency, TF over GST control)"
same,binding signal,ELK4,"1.15 fold enrichment (6-mer frequency, TF over GST control)"
same,binding signal,ETV2,"1.26 fold enrichment (6-mer frequency, TF over GST control)"
same,binding signal,ELF3,"1.35 fold enrichment (6-mer frequency, TF over GST control)"
same,binding signal,CRX,"1.51 fold enrichment (6-mer frequency, TF over GST control)"
same,binding signal,ETV1,"1.3 fold enrichment (6-mer frequency, TF over GST control)"
same,binding signal,ERF,"1.29 fold enrichment (6-mer frequency, TF over GST control)"
same,binding signal,ETV3L,"1.43 fold enrichment (6-mer frequency, TF over GST control)"
same,binding signal,ETS2,"1.33 fold enrichment (6-mer frequency, TF over GST control)"
same,binding signal,SPDEF,"1.34 fold enrichment (6-mer frequency, TF over GST control)"
same,binding signal,ETV7,"1.28 fold enrichment (6-mer frequency, TF over GST control)"
same,binding signal,ELF5,"1.4 fold enrichment (6-mer frequency, TF over GST control)"
same,binding signal,ETV3,"1.3 fold enrichment (6-mer frequency, TF over GST control)"
same,binding signal,ETV6,"1.31 fold enrichment (6-mer frequency, TF over GST control)"
